Sampled rows, rich in hits. Any-hit rate of the full collection: about 2.7%.
IP6K1 inh: blocks human inositol hexakisphosphate kinase 1 | Q92551 | IP6K1 kinase, ADP-Glo luminescence, 2 h; active compounds read low | activity change, % (series mostly up to about 58 µM) | AID 1645851 | actives 0.81% (n = 140,000); in the data active = activity change below about -25%; also: % is scaled to controls: 0 for no effect and ±100 for the full control effect
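ADP-Glo luminescence measures ADP made by human IP6K1 during a 2 h RT reaction with ATP/IP6 (mix at 1.3 mM/130 uM); top library doses 57.5 and 19.1 uM final.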
KDM5B inhibitor: inhibitors of human KDM5B histone demethylase; Q9UGL1; KDM5B demethylase, FDH-coupled NADH fluorescence (FDH is formaldehyde dehydrogenase); Potency, µM (doses to about 57.7 µM), most hits filed as inhibitors; actives 2.6% (n = 220,000); active = well fitted inhibition curve with a large enough effect; inconclusive = small, poorly fitted or top-dose-only effect; inactive = no such curve, though single readings can be large or run the other way; also: potency is read from the fitted curve at half-maximal effect; 0% is about no effect; nearly all actives have a fitted effect of over 70% in size
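qHTS format, multiple compound concentrations. Buffer 50 mM HEPES pH 7.5/0.01% Tween-20; 200 nM KDM5BΔAP final; 10 min compound preincubation; substrate-mix levels 12.5 µM peptide, 25 µM α-KG, 0.25 mM NAD⁺; 30 min RT; ΔRFU.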
* hit, by the source's call; i = inactive; u = inconclusive; x = no result given.

SMILES | IP6K1 inh | KDM5B inhibitor
O=C(NCC(F)(F)F)c1nc2sccn2c1-c1ccc(C(F)(F)F)cc1 | 13 | x
Cc1cnc(NC(=O)c2ccc3c(c2)OCCN(CCC(F)(F)F)C3)s1 | -4 | i
Cc1cccc(OCC(=O)NCCn2ccn3nc(-c4ccc(C)c(C)c4)cc3c2=O)c1 | -10 | i
Cc1cc(C)cc(NC(=S)NNC=O)c1 | x | i
CCCc1noc(-c2ccn3c(CNC(=O)c4ccc(F)cc4Cl)nnc3c2)n1 | 39 | i
CC(C)c1noc(-c2cccn3c(CNC(=O)Cc4ccccc4Cl)nnc23)n1 | 6 | 25µM*
Cc1ccc(-c2cn[nH]c2C2CCCN(C(=O)c3[nH]ncc3Cl)C2)cc1 (stereo unspecified) | 5 | i
Cc1ccc(Cl)cc1NC(=O)CSCc1cnn(-c2ccccc2)c1-n1cccc1 | 25 | i
C#CCNC(=O)c1cc(-c2ccc(Cl)nc2)nc2c1cnn2C | -7 | 100µM*
CCN1CCN(c2ccc(NC(=O)c3cnc4ccccc4n3)cc2C)CC1 | x | i
Cc1ccc(NC(=O)c2cc3c(N4CCSCC4)nc(C)cn3n2)c(C)c1 | -17 | 32µM*
CCC(=O)N1Cc2ccccc2CC2(CCCCN2CC)C1 (stereo unspecified) | -11 | 100µM*
Cc1noc2c(Nc3ccc(N4CCOCC4)cc3)cc(-c3cccs3)nc12 | -16 | u
Cc1cccc(C)c1Nc1c(-c2ccccc2O)nc2cnccn12 | x | i
O=C1NC2(CCN(Cc3ccc(F)cc3)C2)COc2ccccc21 (stereo unspecified) | 23 | u
O=C(CCn1nc(-c2ccc(Cl)cc2)ccc1=O)NCCc1ccccc1 | 18 | u
COCCN1C(=O)c2cccn2CC1CNC(=O)c1[nH]nc2c1COc1ccccc1-2 (stereo unspecified) | 3 | 28µM*
O=C(O)C[C@@H]1CCN(C(=O)c2ccco2)C[C@@H]1CC1=NCCc2ccccc21 | 11 | u
Cc1cc(C(=O)NC2CCCc3ccccc32)c2ccccc2n1 (stereo unspecified) | x | i
CCc1ccccc1N(CC)C(=O)c1cc2c(s1)-c1ccccc1OC2 | -13 | u
c1ccc(CCNc2ncncc2-c2nc(-c3ccccc3)no2)cc1 | -6 | 35µM*
CCN1CC2(CCN(C(=O)c3cccc(Cn4cccn4)c3)CC2)OC1=O | -4 | i
Cc1cc2c3ccc(C)n3ccn2c1 | x | i
CC(C)(C)COC(=O)N1C[C@@H](CO)[C@@H]2Oc3ccccc3[C@@H]21 | 5 | x
Cc1nn(Cc2ccccc2)c(C)c1[C@@H]1C=C[C@@H](NC(=O)c2ccc(F)c(Cl)c2)C1 | -12 | 28µM*
SMILES | IP6K1 inh | KDM5B inhibitor
Cc1ccc([S+](=O)([O-])NC2CCN(Cc3cccc(-c4cccc(C)c4)c3)CC2)cc1 | 3 | x
Oc1ccc(NCc2ccc(OCc3ccccc3)cc2)cc1 | -1 | u
CCc1ccc(CN2CCC(CNC(=O)C(C)(C)C)CC2)nc1 | 20 | i
CCN(c1ccccc1)S(=O)(=O)c1ccc(NC(=O)c2nc(S(C)(=O)=O)ncc2Cl)cc1 | -43* | u
COc1cccc(CNC(=O)c2ccc(-c3ccc(N4CCSCC4)nc3)cc2)c1 | -3 | i
COc1cccc(NC(=O)NC[C@@H]2C=C(C)[C@H](CC(=O)N3CCN(c4ccccn4)CC3)C[C@H]2C(C)C)c1 | 5 | 32µM*
O=C(Cc1c[nH]c2ncc(-c3ccsc3)cc12)N1CCOCC1 | -14 | 32µM*
COc1ccc(OC)c(CN2CCN(S(=O)(=O)c3ccccc3)CC2)c1 | -3 | u
c1csc(-c2ccnc3nc(C4CCC4)nn23)c1 | 4 | i
C=CCN(C)C(=O)CC1COc2ccc(C(=O)N(C)C)cc2N1C (stereo unspecified) | 2 | i
Nc1ncc(C(=O)N[C@@H]2CC[C@@H](N)C2)c(-c2ccccc2)n1 | 12 | 22µM*
COc1ccccc1-c1cc(-c2ccccc2)nc2c(C)noc12 | -15 | u
Cc1cc(C)cc(-c2ccc(CN3CCCC(NC(=O)N(C)C)C3)cc2)c1 (stereo unspecified) | -9 | x
Cc1cn2nc(C(=O)Nc3ccc(C)c(F)c3)cc2c(N(C)Cc2ccccc2)n1 | -4 | i
Cc1cc(C)cc(NC(=O)CCC(=O)N2Cc3ccccc3Oc3ncccc32)c1 | -7 | i
CN1C(=O)c2cccn2CC1CNC(=O)c1[nH]nc2c1COc1ccccc1-2 (stereo unspecified) | 3 | u
COc1ccc(Cl)cc1-c1cc2c(cn1)CN(Cc1cccnc1)CCN2 | -14 | 32µM*
O=C(CNc1nc(Cl)nc2nc[nH]c12)NCCc1c[nH]c2ccc(Cl)cc12 | x | i
CCNC(=O)C(C)NC(=O)CCc1nc(-c2ccccc2)c(-c2ccccc2)o1 (stereo unspecified) | x | i
COc1cc(Cl)ccc1C(=O)N[C@@H]1CN(c2ccncn2)C[C@H]1CN(C)C | -7 | i
